Results filed as inconclusive are left out. A number with no mark means an inactive call. Activity calls are given as the source filed them. Calls follow the shape of the dose curve; as a rule, active = well fitted inhibition curve with a large enough effect; inconclusive = small, poorly fitted or top-dose-only effect; inactive = flat fitted curve, though single readings scatter.
Biological target: Microtubule-associated protein tau (Homo sapiens) (UniProt P10636)
Assay: Confirmation Concentration-Response Assay for Inhibitors of Tau Fibril Formation, Thioflavin T Binding
Details: recombinant tau K18 P301L heparin fibrillization, ThT fluorescence; series mostly up to 100 µM; activity change, negative = inhibition: at the top concentration
Method in brief: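 Heparin (20 uM final) induced fibrillization of human tau K18 P301L (15 uM unlabeled plus 0.24 uM Alexa 594-labeled, final) in 100 mM sodium acetate pH 7 with compound, 6 hr at 37 C. ThT (30 uM final) added, read after 1 hr (ex 450, em 510 nm).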

Chain of Microtubule-associated protein tau (Homo sapiens) (P10636 561-689 P618L limits assumed): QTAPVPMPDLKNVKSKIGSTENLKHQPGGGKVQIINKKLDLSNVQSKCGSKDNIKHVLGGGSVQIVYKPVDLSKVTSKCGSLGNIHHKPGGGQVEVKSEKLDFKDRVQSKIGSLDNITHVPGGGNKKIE

Compound | Potency | activity change, negative = inhibition
O=S(=O)(c1ccc(N=C2NN=C(c3cc(F)ccc3F)CS2)cc1)N1CCOCC1 | 4.47 µM (active) | 
Cn1sc(NC(=O)c2ccccc2)nc1=O |  | -0.876% [at 57.1 µM]
Nc1nn(-c2ccccc2)c(=O)c2c(N)scc12 | 5.01 µM (active) | 
O=C(O)CSc1cc(NS(=O)(=O)c2cccc([N+](=O)[O-])c2)c2ccccc2c1O | 2 µM (active) | 
COc1cccc(/C=C2/SC(=S)N(CC(=O)Nc3nccs3)C2=O)c1 |  | -10.2% [at 57.1 µM]
Cc1ccc(C(=O)Nc2nc(=O)n(C(=O)CC(C)C)s2)cc1 |  | -13.7%
N#Cc1cccc(NC(=O)c2ccc3c(c2)N(Cc2cccc(Cl)c2)C(=O)c2ccccc2S3(=O)=O)c1 |  | -3.7%
O=S(=O)(c1ccc2nc(-c3ccco3)c(-c3ccco3)nc2c1)N1CCOCC1 | 4.47 µM (active) | 
COc1ccc(S(=O)(=O)Nc2cc(Sc3ncn[nH]3)c(O)c3ccccc23)cc1 | 2.82 µM (active) | 
CCN(c1ccccc1)S(=O)(=O)c1nnc(NC(=O)C(C)(C)C)s1 |  | -3.75%
CCc1ccc(S(=O)(=O)Nc2cc(SCC(=O)O)c(O)c3ccccc23)cc1 | 5.62 µM (active) | 
COC(=O)C1CCc2sc(N)c(C(=O)OCc3ccccc3)c21 (stereo not given) |  | -25.7% [at 57.1 µM]
COc1ccc(NC(=O)C2CCN(S(=O)(=O)c3c(C)noc3/C=C/c3cccs3)CC2)cc1Cl |  | -9.5%
CCn1nccc1C(=O)Nc1cc(Cl)cc(Cl)c1 |  | -4.3%
COC(=O)c1c(NC(=O)CCCOc2ccc(C)cc2)sc2c1C(C(=O)OC)CC2 (stereo not given) | 3.55 µM (active) | 

From PubChem BioAssay AID1558 (National Center for Advancing Translational Sciences (NCATS), 2009)
